A short description of assay [1]: BSK_3C_SRB: Viability Assessment in the BioMAP Diversity Plus: 3C Assay (AID 2283023).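 Further: fitted both ways against DMSO so a hit may be signal rise or drop.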 The following applies: primary human endothelial cells (HUVEC). The essentials:
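Primary human umbilical vein endothelial cells in the 3C system were read 24 h after compound dosing. Total protein was stained with 0.1% sulforhodamine B after 10% TCA fixation and read at 560 nm, with bidirectional fitting against DMSO as baseline.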

Read-out in assay [2]: Matrix Metallopeptidase 1 (MMP1), MMP1 (gene 4312)
Put plainly: BSK_BE3C_MMP1: BioMAP Diversity Plus: BE3C Assay for Matrix Metallopeptidase 1 (MMP1) Biomarker Activity (AID 2283024). The following applies: primary human bronchial epithelial cells; actives raise or lower the signal. The essentials: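 Primary human bronchial epithelial cells were dosed with test chemicals, and MMP1 levels were measured by ELISA 24 h later. Data were fitted bidirectionally against DMSO as the negative control and activity baseline.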

The nature of assay [3]: BSK_3C_Vis: BioMAP Diversity Plus: 3C Assay for Morphology Visualization (AID 2283025).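 Further: fitted both ways so gain or loss versus DMSO counts.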 The following applies: primary human endothelial cells (HUVEC). The gist of the method:
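Human umbilical vein endothelial cells in the 3C system were imaged by light microscopy 24 h after chemical dosing to record cell morphology. Activity was fitted bidirectionally against DMSO as negative control and baseline; the endpoint serves as a background control.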

Assay [4] can be described thus: BSK_4H_SRB: Viability Assessment in the BioMAP Diversity Plus: 4H Assay (AID 2283027).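 Further: cells exposed to compound for 24 h before staining.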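 On AC50: curves fitted both ways versus DMSO so AC50 may be loss or gain.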 As to conditions: primary human endothelial cells (HUVEC). The gist of the method:
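Absorbance at 560 nm of SRB-stained total protein served as the viability read-out in confluent primary human umbilical vein endothelium 24 h after chemical treatment. Curves were fitted bidirectionally against DMSO as negative control.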

Read-out in assay [5]: Thrombomodulin, THBD (gene 7056)
Briefly: BSK_3C_Thrombomodulin: BioMAP Diversity Plus: 3C Assay for Thrombomodulin Biomarker Activity (AID 2283029). As to conditions: primary human endothelial cells (HUVEC); actives raise or lower the signal. The gist of the method: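 Primary human umbilical vein endothelial cells (3C system) were exposed to chemical for 24 h, then thrombomodulin levels were measured by ELISA. Activity was fitted bidirectionally against the DMSO negative control as baseline.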

Read-out in assay [6]: Urokinase-type plasminogen activator receptor (uPAR), PLAUR (gene 5329)
Briefly: BSK_4H_uPAR: BioMAP Diversity Plus: 4H Assay for Urokinase-type plasminogen activator receptor (uPAR) Biomarker Activity (AID 2283030). As to conditions: primary human endothelial cells (HUVEC); actives raise or lower the signal. The essentials: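 Primary human umbilical vein endothelial cells were exposed to chemical for 24 h before cell-surface uPAR was quantified by ELISA. Activity was fitted bidirectionally against the DMSO negative control baseline.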

Read-out in assay [7]: Vascular endothelial growth factor receptor 2 (Homo sapiens) (UniProt P35968)
Briefly: BSK_4H_VEGFRII: BioMAP Diversity Plus: 4H Assay for Vascular endothelial growth factor receptor 2 (VEGFR2) Biomarker Activity (AID 2283031).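 On AC50: cell-surface VEGFR2 protein level quantified by ELISA.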 The following applies: primary human endothelial cells (HUVEC); actives raise or lower the signal. The gist of the method:
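Primary human umbilical vein endothelial cells in the BioMAP 4H system were dosed with test chemical, and 24 h later VEGFRII was measured by ELISA. Activity was fitted bidirectionally against DMSO as negative control and baseline.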

Read-out in assay [8]: Human Leukocyte Antigen - DR isotype (HLADR), HLA-DRA (gene 3122)
Briefly: BSK_BE3C_HLADR: BioMAP Diversity Plus: BE3C Assay for Human Leukocyte Antigen - DR isotype (HLADR) Biomarker Activity (AID 2283032). As to conditions: primary human bronchial epithelial cells; actives raise or lower the signal. The essentials:
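Human primary bronchial epithelial cells in the BE3C system were exposed to chemicals for 24 h, after which HLA-DR levels were quantified by ELISA. Activity was fitted bidirectionally, gain or loss of signal, against DMSO as negative control and baseline.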

Read-out in assay [9]: Pselectin, SELP (gene 6403)
Briefly: BSK_4H_Pselectin: BioMAP Diversity Plus: 4H Assay for Pselectin Biomarker Activity (AID 2283026). As to conditions: primary human endothelial cells (HUVEC); actives raise or lower the signal. The gist of the method:
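Primary human umbilical vein endothelial cells were exposed to test chemical for 24 h, then cell-surface P-selectin was quantified by ELISA. Activity was fitted bidirectionally against DMSO as negative control and baseline.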

Assay [10] in a line: BSK_BE3C_SRB: Viability Assessment in the BioMAP Diversity Plus: BE3C Assay (AID 2283028).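 On AC50: fitted both ways so AC50 may mark signal gain or loss versus DMSO.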 The following applies: primary human bronchial epithelial cells. The gist of the method: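 Human primary bronchial epithelial cells were exposed to test chemicals for 24 h. Total protein in parallel cultures was then measured by staining with 0.1% sulforhodamine B after 10% TCA fixation, with absorbance read at 560 nm. Activity was fitted bidirectionally against DMSO.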

For orientation: AC50 means the concentration at which the activity in the assay is half-maximal.

Each structure is given as a SMILES string. Calls of active or inactive are those of the source. How the source made its calls: active means hit-call score of the fitted dose curve at least 0.9, where 1 is the maximum; inactive means score below 0.9.

In the case of `Oc1ccc2ccccc2c1`, the outcome in [1], in assay [2], in assay [3], in assay [4], in [5] and in assay [6] was inactive. In addition, the result in [7] and in assay [8] was inactive.

For the compound `O=C(O)Cn1c(=O)n(Cc2ccc(Br)cc2F)c(=O)c2ccc(Cl)cc21`, the outcome in assay [2], in assay [3], in assay [9], in assay [4], in [10] and in [5] was inactive. The result in [6], in assay [7] and in [8] was inactive.

Consider `CC[C@@H]1C[C@H](N(Cc2cc(C(F)(F)F)cc(C(F)(F)F)c2)C(C)=O)c2cc(C(F)(F)F)ccc2N1C(=O)OC(C)C`, for which the result in assay [1], in [2], in assay [3], in assay [10], in [5] and in assay [6] was inactive. Further, the result in assay [7] and in assay [8] was inactive.

`C[C@]12CC[C@@H]3c4ccc(O)cc4CC[C@H]3[C@@H]1CCC2=O`: the outcome in assay [1], in assay [3], in [5], in assay [6], in [7] and in [8] was inactive. Besides, the AC50 in assay [2] is 3.97 µM (active).

`CC(C)(O)c1ccc(CNC(=O)c2cccnc2Oc2ccc3nonc3c2)cc1`: the result in [1], in [2], in assay [3], in [5], in assay [6] and in [7] was inactive. Further, the result in assay [8] was inactive.

Regarding `Clc1cc(Cl)c2c(c1)N=C1CCCCCN1C2`, the outcome in assay [1], in assay [2], in assay [3], in assay [10], in [5] and in assay [6] was inactive. In addition, the outcome in [7] and in [8] was inactive.

Consider `OCCO`, for which the outcome in assay [1], in [2], in [3], in [5], in assay [6] and in assay [8] was inactive.

For `c1ccc2ccccc2c1`, the outcome in [1], in assay [2], in [3], in assay [10], in assay [5] and in assay [6] was inactive. Also, the outcome in assay [7] and in assay [8] was inactive.

As for `CC1=CC(=O)/C(=C(/C)O)C(=O)O1`, the outcome in [1], in [2], in assay [3], in [9], in assay [4] and in [5] was inactive. Moreover, the result in [6], in assay [7] and in [8] was inactive.

For the compound `CCOC(=O)O[C@H](C)OC(=O)c1ccc2c(c1)cc(C(=O)NC1CCN(C(C)C)CC1)n2Cc1cc(-c2ccc(Cl)s2)on1`, the AC50 in assay [1] was 5.03 µM (active); in [2], 13.2 µM (active); in assay [3] it was 5.3 µM (active); in assay [9], 6.95 µM (active); in assay [10], 6.07 µM (active); in assay [6], 7.66 µM (active). Further, the AC50 in [7] was 5.06 µM (active); in [8] it was 10.7 µM (active). Besides, in assay [5], the result was inactive.

Consider `C[C@]12CC[C@@H]3c4ccc(O)cc4CC[C@H]3[C@@H]1CC[C@H]2O`, for which the AC50 in assay [1] is 12.4 µM (active); in [3] it was 20.7 µM (active); in [4], 9.1 µM (active); in [6] it was 12.8 µM (active). The result in [2], in assay [10], in assay [5], in assay [7] and in [8] was inactive.

For the compound `O=C1c2ccccc2C(=O)N1CCc1noc(-c2ccc(CN3CCCCCC3)s2)n1`, the outcome in assay [1], in assay [2], in assay [3], in [4], in assay [5] and in assay [7] was inactive. Moreover, the outcome in assay [8] was inactive. In addition, the AC50 is 17.8 µM (active) in assay [9] and 22.8 µM (active) in assay [6].

As for `Cc1cc(F)ccc1-c1cc(N2CC[C@@H](O)[C@H]2CO)ncc1N(C)C(=O)C(C)(C)c1cc(C(F)(F)F)cc(C(F)(F)F)c1`, the AC50 in [1] was 9.17 µM (active); in assay [2], 14.5 µM (active); in assay [3], 10 µM (active); in assay [4], 11.9 µM (active); in assay [6] it was 10.2 µM (active); in assay [7], 7.98 µM (active). Besides, the AC50 in assay [8] is 12.8 µM (active). For the same compound, the outcome in assay [5] was inactive.

Regarding `CCCCCCCCOc1ccc(C(=O)c2ccccc2)c(O)c1`, the figures for the AC50 in assay [1] and in [5] were 28.7 µM (active) and 7.71 µM (active), respectively. In addition, the result in [2], in [3], in [4], in assay [10], in [6] and in assay [7] was inactive. Besides, the outcome in [8] was inactive.

As for `CCCCCCCCOC(=O)c1cc(O)c(O)c(O)c1`, the AC50 in [1] is 20 µM (active); in [2] it was 33.5 µM (active); in assay [3], 37.5 µM (active); in [9] it was 17.8 µM (active); in assay [10], 33.6 µM (active); in [6], 37.7 µM (active). Also, the AC50 in assay [8] was 22 µM (active). In addition, the outcome in [5] and in [7] was inactive.

As to `CN1C(=O)N(c2ccccc2Br)Cc2cnc(Nc3ccc4c(c3)OCC(CO)O4)nc21` (centres undefined), the AC50 in assay [1] was 20 µM (active); in assay [2] it was 7.24 µM (active); in assay [3] it was 20.7 µM (active); in [9], 6.75 µM (active); in assay [10] it was 28.1 µM (active); in [6] it was 3.51 µM (active). Further, in assay [8], the AC50 was 28.5 µM (active). For the same compound, the outcome in assay [5] and in assay [7] was inactive.

Regarding `O=c1c(-c2ccc(O)cc2)coc2cc(O)cc(O)c12`, the AC50 in [2] was 15.3 µM (active); in assay [3] it was 39 µM (active); in [9], 17.1 µM (active); in assay [4], 14.7 µM (active); in [6], 14.1 µM (active). In addition, the outcome in assay [10], in assay [5], in [7] and in assay [8] was inactive.

Regarding `CO[C@H]1/C=C/O[C@@]2(C)Oc3c(C)c(O)c4c(O)c(c(/C=N/N5CCN(C)CC5)c(O)c4c3C2=O)NC(=O)/C(C)=C\C=C\[C@H](C)[C@H](O)[C@@H](C)[C@@H](O)[C@@H](C)[C@H](OC(C)=O)[C@@H]1C`, the outcome in [1], in assay [2], in assay [3], in assay [4], in assay [5] and in [6] was inactive. Moreover, the result in assay [7] and in assay [8] was inactive.

As for `CC1(C)NC(=O)N(c2ccc([N+](=O)[O-])c(C(F)(F)F)c2)C1=O`, the result in assay [1], in assay [2], in assay [3], in assay [9], in assay [4] and in [10] was inactive. Besides, the outcome in assay [5], in assay [6], in assay [7] and in assay [8] was inactive.

For the origin of these results see PubChem BioAssay (EPA / NIEHS).
